40 molecules from PubChem BioAssay (NCI) can be followed below.

About 83,000 compounds went through this panel and 20% of them were active in at least one assay; those are over-represented in the sample as a whole.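 Single-dose data. Exposure time 48 hours. Values below 10 considered active.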 Active and inactive are the calls of the source.

The assay relates to U251 CNS. Put plainly: NCI-60 one-dose screen, 48 h (100 = growth as untreated, 0 = no growth, -100 = all killed). The conditions noted are these: 10 µM unless noted. On the procedure: Growth inhibition of the U251 human tumor cell line is measured as a screen for anti-cancer activity. Cells are grown in 96 well plates and exposed to the test compound for 48 hours. Compounds are tested at a single concentration, which is 10^-5 M for most compounds. The reported endpoint is percent growth (GI% or GIPRCNT), where numbers from 0 - 100% represent growth inhibition, and numbers from -100% - 0 represent cell death. For example, a value of 40 represents 60% growth inhibition. A value of 0 means no net growth occurred over the course of the experiment. A value of -40 indicates 40% of cells at the beginning of the experiment died by the end of the experiment. A value of -100 means all cells are dead at the end of the experiment.
NCI-60 Human Tumor Cell Lines Screen was performed using the standard one-dose NCI protocol, which is described in more detail at https://dtp.cancer.gov/discovery_development/nci-60/default.htm.
Compounds with GIPRCNT values below 10 were considered active. Activity score was based on GIPRCNT using the following formula: […]
Score is 0 for GIPRCNT values of 100 or above, 50 for GIPRCNT values of 0, and 100 for GIPRCNT values of -100.
As to `C=C1C(=O)O[C@H]2[C@H]1CC/C(COC(=O)c1cc3ccccc3s1)=C\CC[C@@]1(C)O[C@@H]21`, the growth was -82.6% (active). The result for `COc1cc(/C=C2/C=C(c3ccccc3)N(CCc3ccc(S(N)(=O)=O)cc3)C2=O)cc(OC)c1OC` reads 87% (inactive); that for `Cn1ccnc1C(=O)/C=C/c1ccc(CC(=O)Nc2cc(C(F)(F)F)cc(C(F)(F)F)c2)cc1`, 40.8% (inactive). As for `CN1CCc2nc3sc(C(N)=O)c(N)c3c(-c3cccs3)c2C1`, the growth is 27.4% (inactive). Then `Clc1cccc(Nc2ncnc3ccc(-c4cnc5[nH]ccc5c4)cc23)c1`, with 72.9% (inactive); and `CC(C)(C)CC(C)(C)NC(=O)Nc1ncccc1OCc1ccccc1`, with 96.4% (inactive); and `CSc1nc2ccccc2cc1/C=[N+](\[O-])c1ccccc1`, with 46.2% (inactive).

Turning to `CCN(CC)CCn1c2ccc(O)cc2c2sc3cc(O)ccc3c(=O)c21`, the growth is 28.8% (inactive). Then `CCNCCNc1cc(C2CCCCC2)c(C#N)c2nc3ccccc3n12`, with -37.7% (active). Then `Cn1ccc(=O)c(C(=O)Nc2nsc3ccc([N+](=O)[O-])cc23)c1`, with 63.1% (inactive); and `O=C1/C(=C\c2ccc3nccnc3c2)SC(=S)N1CCc1ccc(O)cc1`, with 99.3% (inactive); and `COc1cc2ncnc(Nc3ccc(F)c(Cl)c3)c2cc1OCC(=O)N1CCN(c2ccccc2)CC1`, with 98.9% (inactive). The result for `NC(=O)C(=O)c1ccccc1NC=O` reads 96.3% (inactive). As for `Nc1ncnc2c1N=C(c1ccc(Br)cc1)CC(c1cccc(Nc3ccnc4cc(C(F)(F)F)ccc34)c1)N2` (stereo not given), the growth is 51% (inactive). Then `CCCCCCCCCCCCCCCCOCCCOP(=O)(O)C1CCCN(O)C1=O` (stereo not given), with 18.7% (inactive). Then `O=C(O)CCN1C(=O)/C(=C/C(Cl)=C/c2ccccc2)SC1=S`, with 20.8% (inactive); and `Cn1cc(-c2nonc2-c2cn(C)c3ccccc23)c2ccccc21`, with 18.8% (inactive).

With `CCN(CC)CCn1c2ccc(OC)cc2c2sc3cc(OC)ccc3c(=O)c21`, the growth was 20.5% (inactive).

For the molecule `CN1CCN(C(=O)c2ccc(NC(=O)c3cc4c(nn3)NCCN4Cc3cc(Cl)ccc3Cl)cc2)CC1`, the growth is 65.6% (inactive). Then `COc1ccc(C2=C(Br)C(=O)c3nc(C)ccc3C2=O)cc1`, with 94% (inactive); and `N#CC(C#N)N=Nc1ccc(Br)cc1`, with 83.4% (inactive). Then `CC1CN(S(=O)(=O)c2oc(-c3ccc(Cl)cc3)nc2C#N)CC(C)O1` (stereo not given), with 89.6% (inactive); and `O=C(Nc1ccc(Oc2cccc(Cl)c2)c(Cl)c1)c1cccnc1`, with 23.9% (inactive); and `CCOC(=O)c1cc2c(n1Cc1cc(OC)c(OC)c(OC)c1)-c1nc(N)sc1CCC2`, with 38.9% (inactive). Turning to `O=S(=O)(NCCNc1nccc(-c2c(-c3ccc(F)c(O)c3)nc3occn23)n1)c1ccc(Cl)cc1`, the growth was 93.9% (inactive).

Consider `N#Cc1ccc2c(c1)C(=O)c1c-2n(CCCN)c(=O)c2cc([N+](=O)[O-])ccc12`, for which the growth was -100% (active). Then `Cn1cc(-c2csc(-c3c[nH]c4ccccc34)n2)c2cnccc21`, with -25.2% (active); and `CCN(C)S(=O)(=O)Nc1cccc(Nc2ncnc3cc(NC(=O)CCl)ccc23)c1Cl`, with -77.4% (active). Then `CC(=O)n1nc(C(=O)OC(C)(C)c2ccccc2)c2ccccc21`, with 98.6% (inactive); and `CCn1cc(C(=O)NNC(=S)Nc2ccc(C)cc2)c(=O)c2ccc(C)nc21`, with 93.9% (inactive). The result for `COC(=O)[C@@H](CCCCNC(=O)[C@]12CCC(C)(C)C[C@@H]1C1=CC[C@@H]3[C@@]4(C)C/C(=C/c5ccco5)C(=O)C(C)(C)[C@@H]4CC[C@@]3(C)[C@]1(C)CC2)NC(=O)[C@]12CCC(C)(C)C[C@@H]1C1=CC[C@@H]3[C@@]4(C)C/C(=C/c5ccco5)C(=O)C(C)(C)[C@@H]4CC[C@@]3(C)[C@]1(C)CC2` reads 106% (inactive); that for `CC1=C([Se]CC(OC(=O)CC[Se]c2ccccc2)C(=O)NC(C)(C)C)C(=O)c2ccccc2C1=O` (stereo not given), -36% (active). For `CCOC(=O)C1=C(N)Oc2c(sc3c(F)cccc23)C1c1ccc(O)cc1` (stereo not given), the growth is 37.9% (inactive). `COc1cc2nc3cc([N+](=O)[O-])ccc3c(NCCNCC(C)O)c2cc1OC` (stereo not given): the growth is -25.3% (active). The result for `C#CCOc1cccc(Nc2ncnc3cc(NC(=O)C=C)ccc23)c1` reads 33.1% (inactive); that for `O=S(=O)(NCCCNc1nccc(-c2c(-c3ccc(F)c(O)c3)nc3sccn23)n1)c1ccccc1`, 90.2% (inactive); that for `O=C(Nc1ccc(OS(=O)(=O)c2ccc(F)cc2)cc1)C1CCCCCC1`, 72.9% (inactive). Then `C1CCC([PH+](C2CCCCC2)C2CCCCC2[PH+](C2CCCCC2)C2CCCCC2)CC1.[Au].[CH-]1CCCCC1C1CCCC[N-]1` (stereo not given), with -84.3% (active); and `Cc1c[n+](Cc2ccc3ccccc3c2)cn1Cc1ccc2ccccc2c1`, with 8.55% (active); and `C[C@@H](CO)[C@@H]1CCC=C2CC[C@]3(C)[C@H](CC[C@@H]4[C@@]5(C)CCCNC(C)(C)[C@@H]5CC[C@]43C)[C@H]21`, with 18.8% (inactive).
